Test results: PubChem BioAssay (NCATS)
Several values for one entry are separate records, joined by “and”; a condition that tells them apart may be missing. Identical values can stand only once. Results filed as inconclusive are left out. The source holds several records for some structures; these can differ, active in one and inactive in another. Activity calls are given as the source filed them. Calls come from the whole dose curve; as a rule, active = well fitted curve in the direction sought with a large enough effect; inconclusive = small, poorly fitted or top-dose-only effect, or another doubt; inactive = no such curve, though single readings can be large; an effect the other way counts as inactive or inconclusive.

Tests used:
MKL-1 = assay: qHTS assay to identify novel small-molecules to repurpose for Merkel cell carcinoma treatment (AID 1296009); details: MCC and control cell lines, CellTiter-Glo viability, 72 h; series mostly up to 46 µM; note: nearly all actives have a fitted effect of over 60% in size
Procedure, shortened: (§1)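 Viability readout: ATP luminescence (CellTiter-Glo) after 72 hr drug exposure at 37 degree celsius. Dose-response format was 8 points for NPC and 11 points for MIPE; data normalized to in-plate controls.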

MKL-2 = assay: as above; details: MCC and control cell lines, CellTiter-Glo viability, 72 h; series mostly up to 46 µM
Procedure, shortened: as §1

UISO = assay: as above; details: MCC and control cell lines, CellTiter-Glo viability, 72 h; series mostly up to 46 µM
Procedure, shortened: as §1

WaGa = assay: as above; details: MCC and control cell lines, CellTiter-Glo viability, 72 h; series mostly up to 46 µM
Procedure, shortened: as §1

C33A = assay: Primary qHTS to identify gynecologic anti-cancer compounds using libraries of approved drugs and bioactive compounds (AID 1345084); details: Gynecologic cancer cell panel viability, ATPlite luminescence, 48 h; series mostly up to 57.5 µM; note: nearly all actives have a fitted effect of over 55% in size
Procedure, shortened: (§2)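 48 h compound exposure at 37 C, 5% CO2; five-point qHTS. ATPlite luminescence readout of cell ATP.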

CASKI = assay: as above; details: Gynecologic cancer cell panel viability, ATPlite luminescence, 48 h; series mostly up to 57.5 µM
Procedure, shortened: as §2

Es-2 = assay: as above; details: Gynecologic cancer cell panel viability, ATPlite luminescence, 48 h; series mostly up to 57.5 µM
Procedure, shortened: as §2

HeLa = assay: as above; details: Gynecologic cancer cell panel viability, ATPlite luminescence, 48 h; series mostly up to 57.5 µM
Procedure, shortened: as §2

Hek293T = assay: as above; details: Gynecologic cancer cell panel viability, ATPlite luminescence, 48 h, control line for the selectivity index; series mostly up to 57.5 µM
Procedure, shortened: as §2

JEG-3 = assay: as above; details: Gynecologic cancer cell panel viability, ATPlite luminescence, 48 h; series mostly up to 57.5 µM
Procedure, shortened: as §2

OV90 = assay: as above; details: Gynecologic cancer cell panel viability, ATPlite luminescence, 48 h; series mostly up to 57.5 µM
Procedure, shortened: as §2

PA-1 = assay: as above; details: Gynecologic cancer cell panel viability, ATPlite luminescence, 48 h; series mostly up to 57.5 µM
Procedure, shortened: as §2

SKOV3 = assay: as above; details: Gynecologic cancer cell panel viability, ATPlite luminescence, 48 h; series mostly up to 57.5 µM
Procedure, shortened: as §2

Tov-21-G = assay: as above; details: Gynecologic cancer cell panel viability, ATPlite luminescence, 48 h; series mostly up to 57.5 µM
Procedure, shortened: as §2

Tov112D = assay: as above; details: Gynecologic cancer cell panel viability, ATPlite luminescence, 48 h; series mostly up to 57.5 µM
Procedure, shortened: as §2

[1] = Drug repurposing screens with cells derived from glioblastoma tumor samples (AID 1345199); details: GBM patient neurospheres viability, ATP luminescence, 48 h; note: nearly all actives have a fitted effect of over 40% in size
Procedure, shortened: (§3)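 Primary testing used CD133+ neurospheres from four GBM patients, seven concentrations, 48 h exposure and ATP-based viability; confirmation added three slower-growing patient lines.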

astro = assay: as above; details: viability, ATP luminescence, 48 h; series mostly up to 45.9 µM
Procedure, shortened: as §3

CAOV3 = assay: Primary qHTS to identify gynecologic anti-cancer compounds using libraries of approved drugs and bioactive compounds (AID 1345084); details: Gynecologic cancer cell panel viability, ATPlite luminescence, 48 h; series mostly up to 57.5 µM; note: nearly all actives have a fitted effect of over 55% in size
Procedure, shortened: as §2

[2] = qHTS assay to identify inhibitors of the type 1 interferon - major histocompatibility complex class I in skeletal muscle: Counter screen cell viability and HiBit confirmation (AID 1347412); details: iHSKM muscle cells + IFN-b, HiBiT or CellTiter-Glo, 24 h; for activity change, negative = inhibition: at 45.9 µM (top of the series); for all read-outs here: nearly all actives have a fitted effect of over 60% in size
Procedure, shortened: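 Luminescence read-out: Nano-Glo HiBiT lytic signal from C-terminally HiBiT-tagged HLA-B in CRISPR-edited human myoblasts, plus CellTiter Glo ATP as viability counter screen. IFN-beta 4.0 ng/ml; 24 hrs treatment at 37 C, 5% CO2.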

[3] = at 45.9 µM (top of the series), tumour line B
[4] = at 45.9 µM (top of the series), tumour line D
[5] = at 46 µM (top of the series), tumour line A
[6] = at 46.1 µM (top of the series), tumour line C
[7] = at 20 µM (top of the series), tumour line C
[8] = at 21.2 µM (top of the series), tumour line B
[9] = at 21.2 µM (top of the series), tumour line D
[10] = at 21.3 µM (top of the series), tumour line A
% is set by controls: 0 for no effect and ±100 for the full control effect; potency is the fitted concentration of half-maximal effect.

NC(=O)c1cccnc1
inactive: Potency (MKL-1) | Potency (MKL-2) | Potency (UISO) | Potency (WaGa) | Potency (C33A) | Potency (CASKI) | Potency (Es-2) | Potency (HeLa) | Potency (Hek293T) | Potency (JEG-3) | Potency (OV90) | Potency (PA-1) | Potency (SKOV3) | Potency (Tov-21-G) | Potency (Tov112D) | activity, negative = cell killing [1, 3] -7.44% | activity, negative = cell killing [1, 4] -0.242% | activity, negative = cell killing [1, 5] -16% | activity, negative = cell killing [1, 6] 4.44% | Potency (astro)

CC(=O)CC(c1ccccc1)c1c(O)c2ccccc2oc1=O (configuration not stated)
inactive: Potency (MKL-1) | Potency (MKL-2) | Potency (UISO) | Potency (WaGa) | Potency (C33A) | Potency (CAOV3) | Potency (CASKI) | Potency (Es-2) | Potency (HeLa) | Potency (Hek293T) | Potency (JEG-3) | Potency (OV90) | Potency (Tov-21-G) | Potency (Tov112D) | activity, negative = cell killing [1, 3] -11.1% and -14.3% | activity, negative = cell killing [1, 4] 1.21% and -22.4% | activity, negative = cell killing [1, 5] -22% | activity, negative = cell killing [1, 6] -1.82% and -1.98%

C1CCC(C(CC2CCCCN2)C2CCCCC2)CC1 (configuration not stated)
active: Potency (MKL-1) 6.68 µM | Potency (MKL-2) 2.37 µM and 18.7 µM | Potency (WaGa) 21.1 µM | Potency (C33A) 31.6 µM | Potency (CAOV3) 6.31 µM | Potency (CASKI) 20 µM | Potency (Es-2) 28.2 µM | Potency (OV90) 25.1 µM | Potency (SKOV3) 7.94 µM | Potency (Tov-21-G) 31.6 µM | Potency (astro) 15.8 µM
16.8 µM (active) and inactive: Potency (UISO)

Oc1c(Cl)cc(Cl)c2cccnc12
active: Potency (MKL-1) 5.31 µM | Potency (MKL-2) 3.76 µM | Potency (UISO) 13.3 µM | Potency (WaGa) 11.9 µM | Potency (Es-2) 20 µM | Potency (PA-1) 12.6 µM | Potency (Tov-21-G) 28.2 µM | Potency ([1]; tumour line A) 15.8 µM | Potency ([1]; tumour line B) 8.91 µM
inactive: Potency (CASKI) | activity, negative = cell killing [1, 6] -48.9% | activity change, negative = inhibition ([2]; HiBiT) -16.5% | activity change, negative = inhibition ([2]; Viability) -8.17%

CN(CCOc1ccc(CC2SC(=O)NC2=O)cc1)c1ccccn1 (configuration not stated)
inactive: Potency (MKL-1) | Potency (MKL-2) | Potency (UISO) | Potency (WaGa) | Potency (C33A) | Potency (CAOV3) | Potency (CASKI) | Potency (Es-2) | Potency (HeLa) | Potency (Hek293T) | Potency (JEG-3) | Potency (PA-1) | Potency (SKOV3) | Potency (Tov-21-G) | Potency (Tov112D) | activity, negative = cell killing [1, 3] -18.3% | activity, negative = cell killing [1, 4] -26.6% | activity, negative = cell killing [1, 5] -36.2% | activity, negative = cell killing [1, 6] 15.3%

COc1ccc2c(c1)c(CC(=O)OCC(=O)O)c(C)n2C(=O)c1ccc(Cl)cc1
inactive: Potency (MKL-1) | Potency (MKL-2) | Potency (UISO) | Potency (WaGa) | Potency (C33A) | Potency (CAOV3) | Potency (CASKI) | Potency (Es-2) | Potency (Hek293T) | Potency (JEG-3) | Potency (OV90) | Potency (PA-1) | Potency (SKOV3) | Potency (Tov-21-G) | Potency (Tov112D) | activity, negative = cell killing [1, 3] -1.02% | activity, negative = cell killing [1, 4] -7.57% | activity, negative = cell killing [1, 6] 8.41% | Potency (astro)

COc1cc(NS(=O)(=O)c2ccc(N)cc2)nc(OC)n1
inactive: Potency (MKL-1) | Potency (MKL-2) | Potency (UISO) | Potency (WaGa) | Potency (C33A) | Potency (CAOV3) | Potency (CASKI) | Potency (Es-2) | Potency (HeLa) | Potency (Hek293T) | Potency (JEG-3) | Potency (PA-1) | Potency (SKOV3) | Potency (Tov-21-G) | Potency (Tov112D) | activity, negative = cell killing [1, 7] -7.42% | activity, negative = cell killing [1, 8] -12.9% | activity, negative = cell killing [1, 9] -12.1% | activity, negative = cell killing [1, 10] -9.97% | Potency (astro)

Cc1cccc(N(C)C(=S)Oc2ccc3ccccc3c2)c1
inactive: Potency (MKL-1) | Potency (MKL-2) | Potency (UISO) | Potency (WaGa) | Potency (C33A) | Potency (CAOV3) | Potency (CASKI) | Potency (Es-2) | Potency (HeLa) | Potency (Hek293T) | Potency (OV90) | Potency (PA-1) | Potency (SKOV3) | Potency (Tov-21-G) | Potency (Tov112D) | activity, negative = cell killing [1, 7] -6.63% | activity, negative = cell killing [1, 8] -15.9% | activity, negative = cell killing [1, 9] -7.02%

CN1CCCC(n2nc(Cc3ccc(Cl)cc3)c3ccccc3c2=O)CC1 (configuration not stated)
inactive: Potency (C33A) | Potency (CAOV3) | Potency (CASKI) | Potency (HeLa) | Potency (Hek293T) | Potency (JEG-3) | Potency (SKOV3) | activity, negative = cell killing [1, 6] 4.16%
active: Potency (MKL-1) 1.48 µM | Potency (MKL-2) 15 µM and 418 nM | Potency (UISO) 13.2 µM | Potency (WaGa) 0.296 µM | Potency ([1]; tumour line A) 11.2 µM | Potency ([1]; tumour line D) 14.1 µM

CCN[C@H]1C[C@H](C)S(=O)(=O)c2sc(S(N)(=O)=O)cc21
inactive: Potency (MKL-1) | Potency (MKL-2) | Potency (UISO) | Potency (WaGa) | Potency (C33A) | Potency (CASKI) | Potency (Es-2) | Potency (Hek293T) | Potency (JEG-3) | Potency (OV90) | Potency (PA-1) | Potency (SKOV3) | Potency (Tov-21-G) | Potency (Tov112D) | activity, negative = cell killing [1, 3] -1.09% | activity, negative = cell killing [1, 4] 3.44% | activity, negative = cell killing [1, 6] -27% | Potency (astro)

CO[C@@H]1[C@@H](OC(N)=O)[C@@H](O)[C@H](Oc2ccc3c(O)c(NC(=O)c4ccc(O)c(CC=C(C)C)c4)c(=O)oc3c2C)OC1(C)C
inactive: Potency (MKL-1) | Potency (MKL-2) | Potency (UISO) | Potency (WaGa) | Potency (C33A) | Potency (CAOV3) | Potency (CASKI) | Potency (Hek293T) | Potency (JEG-3) | Potency (OV90) | Potency (PA-1) | Potency (SKOV3) | Potency (Tov-21-G) | Potency (Tov112D) | activity, negative = cell killing [1, 7] -4.06% | activity, negative = cell killing [1, 8] -5.36% | activity, negative = cell killing [1, 9] -2.99% | activity, negative = cell killing [1, 10] -27.7%

COc1cc2nc(N3CCCN(C)CC3)nc(NC3CCN(Cc4ccccc4)CC3)c2cc1OC
active: Potency (MKL-1) 2.96 µM | Potency (MKL-2) 1.32 µM | Potency (UISO) 14.8 µM | Potency ([2]; Viability) 22.2 µM

CC(C)NCC(O)c1ccc(NS(C)(=O)=O)cc1 (configuration not stated)
inactive: Potency (MKL-1) | Potency (MKL-2) | Potency (UISO) | Potency (WaGa) | activity, negative = cell killing [1, 3] -3.14% and -4.61% | activity, negative = cell killing [1, 4] -13.7% and -17.7% | activity, negative = cell killing [1, 5] -32.2% | activity, negative = cell killing [1, 6] -4.94% and -17% | Potency (astro)
